Test results as given in PubChem BioAssay (NCI).
The panel holds about 83,000 compounds, 20% with a hit somewhere; the sample as a whole holds those more often.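 Note: values are percent growth. 100 is the growth of untreated cells, values between 100 and 0 indicate rising inhibition; between -100 and 0 indicates cell death.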 A number with no mark means an inactive call. The source made the active and inactive calls. How the source made its calls: active means growth percent below 10; inactive means the rest.

How the values were obtained:
Experiment in all cases: NCI-60 one-dose screen, 48 h (100 = growth as untreated, 0 = no growth, -100 = all killed)
Details in all cases: 10 µM unless noted
NCI-H23 lung = test system: NCI-H23 lung
NCI-H226 lung = test system: NCI-H226 lung
NCI-H322M lung = test system: NCI-H322M lung
HOP-62 NSCLC = test system: HOP-62 NSCLC
NCI-H522 lung = test system: NCI-H522 lung
A549/ATCC NSCLC = test system: A549/ATCC NSCLC
786-0 renal = test system: 786-0 renal
COLO 205 colon = test system: COLO 205 colon
DU-145 prostate = test system: DU-145 prostate
K-562 leukemia = test system: K-562 leukemia
MALME-3M melanoma = test system: MALME-3M melanoma
MDA-MB-231 breast = test system: MDA-MB-231 breast
RXF 393 renal = test system: RXF 393 renal
SF-268 CNS = test system: SF-268 CNS
SF-295 CNS = test system: SF-295 CNS
SF-539 CNS = test system: SF-539 CNS
UACC-257 melanoma = test system: UACC-257 melanoma
M14 melanoma = test system: M14 melanoma

`COc1cccc(-c2cc(-c3cccs3)c(C#N)c(=O)[nH]2)c1` showed a growth (NCI-H23 lung) of 98.9%, a growth (NCI-H226 lung) of 110% and a growth (NCI-H322M lung) of 108%. For the same compound, the growth (HOP-62 NSCLC) was 108%, the growth (NCI-H522 lung) was 98.8% and the growth (A549/ATCC NSCLC) was 102%. It also gave a growth (786-0 renal) of 94.1%, a growth (COLO 205 colon) of 111% and a growth (DU-145 prostate) of 108%. It also gave a growth (K-562 leukemia) of 102%, a growth (MALME-3M melanoma) of 110% and a growth (MDA-MB-231 breast) of 106%. The growth (RXF 393 renal) was 117%, the growth (SF-268 CNS) was 104% and the growth (SF-295 CNS) was 102%. It also gave a growth (SF-539 CNS) of 101%, a growth (UACC-257 melanoma) of 115% and a growth (M14 melanoma) of 105%.
With `COC(=O)OC1C(O[C@H]2C[C@H]3[C@@H]4CC=C5C[C@@H](O)CC[C@]5(C)[C@H]4CC[C@]3(C)[C@H]2[C@H](C)C(=O)CCC(C)C)OCC(O)C1OC1OCC(O)C(O)C1OC(=O)c1ccc(OC)cc1` (stereo partly specified) the growth (NCI-H23 lung) was 27.9%, the growth (NCI-H226 lung) was -8.65% (active) and the growth (NCI-H322M lung) was 45.2%. For the same compound, the growth (HOP-62 NSCLC) was -26.5% (active), the growth (A549/ATCC NSCLC) was 1.81% (active) and the growth (786-0 renal) was -25% (active). The growth (COLO 205 colon) was -52.4% (active), the growth (DU-145 prostate) was 34.8% and the growth (K-562 leukemia) was -25.2% (active). For the same compound, the growth (MALME-3M melanoma) was -6.07% (active), the growth (MDA-MB-231 breast) was 22.7% and the growth (RXF 393 renal) was -71.9% (active). The growth (SF-268 CNS) was -6.22% (active), the growth (SF-295 CNS) was -66.4% (active) and the growth (SF-539 CNS) was -58.1% (active). The growth (UACC-257 melanoma) was -55.3% (active) and the growth (M14 melanoma) was -58.5% (active).
For `CCOC(=O)c1cc(N)nc2ccccc12`, the growth (NCI-H23 lung) was 99.2%, the growth (NCI-H226 lung) was 102% and the growth (NCI-H322M lung) was 156%. The growth (HOP-62 NSCLC) was 94.7%, the growth (NCI-H522 lung) was 101% and the growth (A549/ATCC NSCLC) was 122%. It also gave a growth (786-0 renal) of 102%, a growth (COLO 205 colon) of 112% and a growth (DU-145 prostate) of 104%. The growth (K-562 leukemia) was 91.1%, the growth (MALME-3M melanoma) was 139% and the growth (MDA-MB-231 breast) was 107%. It also gave a growth (RXF 393 renal) of 109%, a growth (SF-268 CNS) of 91.1% and a growth (SF-295 CNS) of 100%. For the same compound, the growth (SF-539 CNS) was 97.8% and the growth (UACC-257 melanoma) was 115%.
`CC(C)(C)OC(=O)N1CCCN(CCNc2nccc(-c3c(-c4cccc(O)c4)nc4sccn34)n2)S1(=O)=O` showed a growth (NCI-H23 lung) of 94.1%, a growth (NCI-H226 lung) of 91.1% and a growth (NCI-H322M lung) of 92.6%. For the same compound, the growth (HOP-62 NSCLC) was 115%, the growth (NCI-H522 lung) was 92.4% and the growth (A549/ATCC NSCLC) was 101%. It also gave a growth (786-0 renal) of 87.3%, a growth (COLO 205 colon) of 46.2% and a growth (DU-145 prostate) of 85%. The growth (MALME-3M melanoma) was 17.9%, the growth (MDA-MB-231 breast) was 84.3% and the growth (RXF 393 renal) was 78.5%. The growth (SF-268 CNS) was 110%, the growth (SF-295 CNS) was 112% and the growth (SF-539 CNS) was 104%. It also gave a growth (UACC-257 melanoma) of 62.3% and a growth (M14 melanoma) of 16.7%.
For `C=CC(=O)N1CN(C(=O)C=C)CN(C(=O)C=C)C1`, the growth (NCI-H23 lung) was 67.4%, the growth (NCI-H226 lung) was 87% and the growth (NCI-H322M lung) was 108%. The growth (HOP-62 NSCLC) was 88.3%, the growth (NCI-H522 lung) was -35.4% (active) and the growth (A549/ATCC NSCLC) was 94.6%. The growth (786-0 renal) was 95.7%, the growth (COLO 205 colon) was -44.4% (active) and the growth (DU-145 prostate) was 77%. The growth (K-562 leukemia) was 23.5%, the growth (MALME-3M melanoma) was -41.9% (active) and the growth (MDA-MB-231 breast) was 103%. The growth (RXF 393 renal) was 10.2%, the growth (SF-268 CNS) was 85.3% and the growth (SF-295 CNS) was 112%. For the same compound, the growth (SF-539 CNS) was 71.7%, the growth (UACC-257 melanoma) was 48% and the growth (M14 melanoma) was 87.1%.
With `CNC(=O)OC1C(O[C@H]2C[C@H]3[C@@H]4CC=C5C[C@@H](O)CC[C@]5(C)[C@H]4CC[C@]3(C)[C@H]2[C@H](C)C(=O)CCC(C)C)OCC(O)C1OC1OCC(O)C(O)C1OC(=O)c1ccc(OC)cc1` (stereo partly specified) the growth (NCI-H23 lung) was 39.3%, the growth (NCI-H226 lung) was 3.4% (active) and the growth (NCI-H322M lung) was 57.6%. For the same compound, the growth (HOP-62 NSCLC) was 0.544% (active), the growth (NCI-H522 lung) was -35.8% (active) and the growth (A549/ATCC NSCLC) was 11.5%. For the same compound, the growth (786-0 renal) was -14.3% (active), the growth (COLO 205 colon) was -42.8% (active) and the growth (DU-145 prostate) was 42%. For the same compound, the growth (K-562 leukemia) was -20.5% (active), the growth (MALME-3M melanoma) was 4.11% (active) and the growth (MDA-MB-231 breast) was 32.5%. The growth (RXF 393 renal) was -64.4% (active), the growth (SF-268 CNS) was 0.344% (active) and the growth (SF-295 CNS) was -63.3% (active). For the same compound, the growth (SF-539 CNS) was -53.5% (active), the growth (UACC-257 melanoma) was -54.9% (active) and the growth (M14 melanoma) was -65.5% (active).
Compound `CCCCCCCC/C=C\CCCCCCCC(=O)OCCCCCC` has a growth (NCI-H23 lung) of 98.4%, a growth (NCI-H226 lung) of 94.7% and a growth (NCI-H322M lung) of 111%. The growth (HOP-62 NSCLC) was 121%, the growth (NCI-H522 lung) was 104% and the growth (A549/ATCC NSCLC) was 90.6%. The growth (786-0 renal) was 105%, the growth (COLO 205 colon) was 124% and the growth (DU-145 prostate) was 103%. For the same compound, the growth (K-562 leukemia) was 100%, the growth (MALME-3M melanoma) was 120% and the growth (MDA-MB-231 breast) was 136%. It also gave a growth (RXF 393 renal) of 104%, a growth (SF-268 CNS) of 108% and a growth (SF-295 CNS) of 95.6%. The growth (SF-539 CNS) was 109%, the growth (UACC-257 melanoma) was 95.7% and the growth (M14 melanoma) was 112%.
In the case of `Cc1cc(O)ccc1Sc1ccccc1[N+](=O)[O-]`, the growth (NCI-H23 lung) is reported as 86.2%, the growth (NCI-H226 lung) is reported as 97.2% and the growth (NCI-H322M lung) is reported as 110%. For the same compound, the growth (HOP-62 NSCLC) was 92.2%, the growth (NCI-H522 lung) was 75.9% and the growth (A549/ATCC NSCLC) was 84.9%. The growth (786-0 renal) was 107%, the growth (COLO 205 colon) was 108% and the growth (DU-145 prostate) was 96%. For the same compound, the growth (K-562 leukemia) was 101%, the growth (MALME-3M melanoma) was 79.6% and the growth (MDA-MB-231 breast) was 106%. For the same compound, the growth (RXF 393 renal) was 106%, the growth (SF-268 CNS) was 98.4% and the growth (SF-295 CNS) was 90.1%. It also gave a growth (SF-539 CNS) of 102%, a growth (UACC-257 melanoma) of 88.1% and a growth (M14 melanoma) of 88.9%.
